Drawing on PubChem BioAssay AID1626 (SRMLSC, 2009), this text covers inhibition for 98 compounds.

Out of some 220,000 compounds screened, about 2,000 (0.91%) were called active. Roughly 2% stayed inconclusive and do not appear here. Cut-off read from the data, not from the text of the source: inconclusive = inhibition above about 80% without an active follow-up result; inactive = below that; test concentration not stated here. The list is a sample of the results. Entries with a potency or affinity are not part of this list.

A short description of the assay: M. tuberculosis H37Rv growth inhibitors, H37Rv strain (AID 1626).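 Note: bacteria incubated seven days before Alamar blue readout; 0% = bacteria only wells and 100% = bacteria with antibiotic wells.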 The conditions noted are these: active compounds read high, concentration not given here.
In the case of `CCc1nnc(NC(=O)CSc2nnc(COc3ccccc3)n2Cc2ccccc2)s1`, the inhibition is -6.06% (inactive).

With `O=C(NCc1ccccc1)c1c[nH]c2cc3c(cc2c1=O)OCCO3`, the inhibition was -8.63% (inactive).

For `CC(c1ccccc1C(O)(c1ccccc1)c1ccccc1)N(C)C` (stereo not drawn), the inhibition was 12.7% (inactive).

For `CC(c1ccccc1C(O)c1ccccc1)N(C)C` (stereo not drawn), the inhibition was -3.64% (inactive).

Take `COc1ccc(CNC(=O)CCn2c(=O)[nH]c3ccccc3c2=O)cc1`: the inhibition was -0.21% (inactive).

As to `CCn1c(C2CCN(S(=O)(=O)c3ccc(OC)cc3)CC2)n[nH]c1=S`, the inhibition was 2.92% (inactive).

With `Cc1ccc(C2C(C#N)=C(N)Oc3n[nH]c(C)c32)cc1` (stereo not drawn), the inhibition was -5.8% (inactive).

`Cc1[nH]nc2c1C(c1ccc(-c3ccccc3C#N)o1)C(C#N)=C(N)O2` (stereo not drawn): the inhibition is -1.71% (inactive).

Turning to `Cc1[nH]nc2c1C(c1ccc(Cl)cc1)C(C#N)=C(N)O2` (stereo not drawn), the inhibition was -11.2% (inactive).

As for `Cc1[nH]nc2c1C(c1ccco1)C(C#N)=C(N)O2` (stereo not drawn), the inhibition was 5.49% (inactive).

Consider `O=C1CCC(c2ccccc2)=NN1`, for which the inhibition is -7.26% (inactive).

With `CC(C)=C1C2CCC1C1C(=O)N(c3ccc(C)c(C)c3)C(=O)C21` (stereo not drawn), the inhibition is 2.47% (inactive).

In the case of `Cn1cc(Br)c(C(=O)NC(=S)Nc2ccc(S(N)(=O)=O)cc2)n1`, the inhibition was -5.09% (inactive).

As to `Cc1cc(C(=O)Nc2cccnc2Cl)on1`, the inhibition is -0.41% (inactive).

For the compound `Cc1occc1-c1nnc(SCC(=O)Nc2nccs2)n1CCc1ccccc1`, the inhibition is 1.51% (inactive).

In the case of `Cc1csc(NC(=O)c2ccc(C)c([N+](=O)[O-])c2)n1`, the inhibition was 3.94% (inactive).

Turning to `CC(=O)Nc1nc(-c2cccs2)cs1`, the inhibition was -6.43% (inactive).

On to `Cc1csc(NC(=O)c2ccc(C(=O)Nc3nc(C)cs3)cc2)n1`, for which the inhibition is -5.15% (inactive).

For `CC(=O)Nc1nc(-c2ccc([N+](=O)[O-])cc2)cs1`, the inhibition was -3.92% (inactive).

For the compound `COCC(=O)Nc1nc(-c2ccc([N+](=O)[O-])cc2)cs1`, the inhibition is 0.01% (inactive).

Turning to `COc1ccc(CC(=O)Nc2nc(-c3cccc([N+](=O)[O-])c3)cs2)cc1`, the inhibition is 1.75% (inactive).

For the compound `Cc1cc(NS(=O)(=O)c2ccc(NC(=O)NC(C)(C(F)(F)F)C(F)(F)F)cc2)no1`, the inhibition was 3.8% (inactive).

Consider `CCN1CCN(C(=O)CCNC(=O)Cn2ccc3ccccc3c2=O)CC1`, for which the inhibition is -4.7% (inactive).

With `O=C(O)c1ccc(Cn2cnc3scc(-c4ccccc4)c3c2=O)cc1`, the inhibition is 1.45% (inactive).

For the compound `CCc1cccc2c(C(=O)CSc3nnc(-c4ccoc4C)n3C)c[nH]c12`, the inhibition is -9.96% (inactive).

As to `Cc1ccc2nc3c(cc2c1)CC1(C(=O)N(C)C(=O)N(C)C1=O)C1COCCN31` (stereo not drawn), the inhibition was 15.8% (inactive).

On to `Cc1ccc(-n2c(=S)[nH]c3[nH]ncc3c2=O)cc1`, for which the inhibition is 1.01% (inactive).

For `COc1ccc(/C=C2\Sc3ccc(C(=O)N4CCc5ccccc5C4)cc3N(C)C2=O)cc1`, the inhibition was 23.7% (inactive).

On to `O=C1Nc2cc(C(=O)N3CCc4ccccc4C3)ccc2S/C1=C\c1ccccc1`, for which the inhibition is 27.6% (inactive).

Consider `CCCCSc1nc2ccc(Nc3nc(N4CCOCC4)nc(N4CCOCC4)n3)cc2s1`, for which the inhibition is 7.41% (inactive).

As for `COCc1cc(=O)n2[nH]c(SCc3ccccc3)nc2n1`, the inhibition is -0.4% (inactive).

With `CC(C)COc1ncnc2c1sc1nc3c(cc12)COC(C)(C)C3`, the inhibition is -12.6% (inactive).

Turning to `CC(=O)Nc1ccc(Nc2cc(C)nc3c(-c4ccc(Cl)cc4)c(C)nn23)cc1`, the inhibition is 21.5% (inactive).

Turning to `Cc1cc(Nc2ccccc2)n2nc(C)c(-c3ccccc3)c2n1`, the inhibition was 3.74% (inactive).

`Cc1cc(NCCCN2CCOCC2)n2nc(C)c(-c3ccccc3)c2n1`: the inhibition was 1.95% (inactive).

For `Cc1cc(NCCN2CCOCC2)n2nc(C)c(-c3ccccc3)c2n1`, the inhibition was 2.31% (inactive).

As to `Cc1nn2c(NCc3ccccn3)cc(C(C)C)nc2c1-c1ccccc1`, the inhibition was 99.8% (inactive).

For the compound `CCCc1cc(N2CCCC2)n2nc(C)c(-c3ccccc3)c2n1`, the inhibition is -0.95% (inactive).

`Cc1nn2c(N3CCCC3)cc(C(C)C)nc2c1-c1ccccc1`: the inhibition is -3.85% (inactive).

As to `Cc1nn2c(NCc3ccccn3)cc(C(C)(C)C)nc2c1-c1ccccc1`, the inhibition is 68.6% (inactive).

With `NC(=S)Nc1cccc(F)c1`, the inhibition is -6.55% (inactive).

As for `Cc1ccc(CNC(=O)Nc2cccc(C)c2)cc1`, the inhibition is -0.4% (inactive).

For `CCC(Sc1ccccn1)C(=O)Nc1nnc(C)s1` (stereo not drawn), the inhibition was 22% (inactive).

As to `O=C(Nc1ccc2c(c1)OCO2)c1nn(-c2ccccc2)c(=O)c2ccccc12`, the inhibition was -10.6% (inactive).

Take `Cc1nc2ncccn2c1-c1csc(Nc2ccc(O)cc2)n1`: the inhibition was 1.06% (inactive).

For the compound `Cc1ccc(Nc2nc(-c3c(C)nc4ncccn34)cs2)cc1`, the inhibition is 6.26% (inactive).

Turning to `O=C(Nc1cccc(Cl)c1)OCc1cn(-c2ccccc2)nn1`, the inhibition is -9.19% (inactive).

Take `Cc1ccc(CN2CCN(/N=C/c3cc(Br)ccc3O)CC2)cc1`: the inhibition is 2.82% (inactive).

Regarding `COc1ccc(CCNC(=O)CN(CCc2ccccc2)S(C)(=O)=O)cc1OC`, the inhibition is 5.24% (inactive).

In the case of `CCCN(CCC)C(=O)CSc1nc2c(sc(=S)n2-c2ccc(OCC)cc2)c(=O)[nH]1`, the inhibition was 6.22% (inactive).

In the case of `O=C(O)CCC(=O)Nc1ccccc1C(=O)NCc1ccccc1`, the inhibition was -4.2% (inactive).

Consider `O=C(Nc1ccccc1C(=O)NCc1ccccc1)c1ccccc1`, for which the inhibition is -4.15% (inactive).

Turning to `O=C(NCc1cccc(CNC(=O)c2ccco2)c1)c1ccco1`, the inhibition was -1.79% (inactive).

For `N/C(Cc1ccccc1Sc1ccccc1)=N\O`, the inhibition was -3.65% (inactive).

Turning to `COc1ccc(-c2noc(-c3cccs3)n2)cc1OC`, the inhibition is 10.1% (inactive).

With `COc1ccc(-c2csc(-c3cccs3)n2)c(OC)c1`, the inhibition was 6.31% (inactive).

With `O=C(CN1C(=O)NC2NC(=O)NC21)NN=C1CCCC1` (stereo not drawn), the inhibition was -3.27% (inactive).

For the compound `Cc1ccccc1N(CC(=O)NCCSCc1ccco1)S(C)(=O)=O`, the inhibition is -3.95% (inactive).

On to `O=C(COC(=O)c1ccc(O)cc1)Nc1ccc(N2CCCCC2)cc1`, for which the inhibition was 3.59% (inactive).

Consider `CC12CCC(C(=O)Nc3ccc4c(c3)OCCO4)(OC1=O)C2(C)C` (stereo not drawn), for which the inhibition was -12.4% (inactive).

Take `N#Cc1c(N)c(C(=O)c2ccc(Cl)cc2)n2c1CCC2`: the inhibition is -2.62% (inactive).

As to `O=C(Nc1nnc(-c2ccccc2)o1)c1cccc(N2C(=O)CCC2=O)c1`, the inhibition was 7.39% (inactive).

Take `O=C(Nc1cccnc1)c1ccc(Br)s1`: the inhibition was -8.07% (inactive).

Consider `CCCCNC(=O)Nc1nnc(-c2ccccc2)o1`, for which the inhibition is 64.8% (inactive).

On to `CC(NC(=O)c1ccc(Br)s1)c1ccncc1` (stereo not drawn), for which the inhibition was 0.09% (inactive).

On to `CC(C)(C)C(=O)Nc1nnc(-c2ccncc2)o1`, for which the inhibition is -0.06% (inactive).

In the case of `CCCCOC(=O)c1nnc(-c2ccc(Cl)cc2)o1`, the inhibition was -12.6% (inactive).

For the compound `CC(C)C(=O)Nc1nnc(-c2ccccc2)o1`, the inhibition is 10.9% (inactive).

Take `O=C(Nc1nnc(-c2ccncc2)o1)c1ccccc1`: the inhibition was 68% (inactive).

For the compound `COCCNC(=O)CCC(=O)NNc1nc2ccccc2c2nc(C)nn12`, the inhibition is -0.78% (inactive).

Take `CN(C)S(=O)(=O)c1cccc(C(=O)Nc2ccccc2[N+](=O)[O-])c1`: the inhibition was -64.1% (inactive).

Regarding `CC(=O)c1cccc(NC(=O)c2ccc(N(Cc3ccc(C)cc3)S(C)(=O)=O)cc2)c1`, the inhibition is 1.69% (inactive).

As for `Cc1ccc(/C=N/n2c(C)cc(C)c(C#N)c2=O)cc1`, the inhibition was -12.6% (inactive).

On to `O=C(NC1(C(F)(F)F)NC(=O)N(c2ccccc2F)C1=O)c1ccncc1` (stereo not drawn), for which the inhibition is -15.1% (inactive).

`Cc1nnc(N)s1`: the inhibition is -5.97% (inactive).

On to `CN(C)c1ccc(C(=O)NNC(=O)c2ccc(Cl)cc2)cc1`, for which the inhibition is -8.45% (inactive).

In the case of `O=C(Nc1nnc(-c2ccc(Cl)cc2)o1)c1ccc(N2C(=O)CCC2=O)cc1`, the inhibition was 8.01% (inactive).

As to `O=C(CNc1cccc(C(F)(F)F)c1)N/N=C/c1cn(-c2ccccc2)nc1-c1ccccc1`, the inhibition is 8.35% (inactive).

For `Cc1ccccc1NC(=O)CSc1nc(N)c2c3c(sc2n1)CSC(C)(C)C3`, the inhibition was 53.7% (inactive).

Turning to `CC1CCc2c(sc3nc(SCC(=O)NCc4ccco4)nc(N)c23)C1` (stereo not drawn), the inhibition was 7.95% (inactive).

For `CC(C)(C)C1CCc2c(sc3nc(SCC(=O)O)nc(N)c23)C1` (stereo not drawn), the inhibition was -0.64% (inactive).

As for `CCOC(=O)CSc1nc(N)c2c3c(sc2n1)CCCC3`, the inhibition was 70.6% (inactive).

For the compound `NC(=O)CSc1nc(N)c2c3c(sc2n1)CCCCC3`, the inhibition was -1.55% (inactive).

Turning to `CNC(=O)CSc1nc(N)c2c3c(sc2n1)CCC3`, the inhibition is 9.76% (inactive).

With `CCOc1ccccc1C1C(C#N)=C(N)Oc2cc(N)ccc21` (stereo not drawn), the inhibition is 8.36% (inactive).

Consider `C=CCN1C(=O)C(C(C)CC)NC1=S` (stereo not drawn), for which the inhibition was -2.92% (inactive).

As for `Cc1ccc(N=C2NC(=O)C(CC(=O)NCc3ccccc3)S2)cc1C` (stereo not drawn), the inhibition was -1.52% (inactive).

Take `O=C(CCc1c[nH]c2ccccc12)Nc1ccc(S(=O)(=O)Nc2ncccn2)cc1`: the inhibition is -2.28% (inactive).

As for `CC1CC1C(=O)OCC(=O)Nc1cccc([N+](=O)[O-])c1` (stereo not drawn), the inhibition was -1.97% (inactive).

On to `CN1CCN(Cc2ccc(Sc3ccc(Cl)cc3)c([N+](=O)[O-])c2)CC1`, for which the inhibition is 18.9% (inactive).

As for `Cc1ccc(Sc2ccc(CN3CCCC3)cc2[N+](=O)[O-])cc1`, the inhibition was 9.11% (inactive).

In the case of `O=C(CN1CCOCC1)NNC(=S)Nc1ccc(Cl)cc1`, the inhibition is 4.8% (inactive).

With `Cc1ccc(SCC(=O)NC2CCS(=O)(=O)C2)cc1` (stereo not drawn), the inhibition is 4.3% (inactive).

For the compound `c1ccc2c(c1)oc1c(NCc3ccc4c(c3)OCO4)ncnc12`, the inhibition was 57.7% (inactive).

On to `Cc1nc(Nc2ccc3c(c2)OCO3)c2oc3ccccc3c2n1`, for which the inhibition is -15.2% (inactive).

As for `CCc1nc(N2CCN(Cc3ccc4c(c3)OCO4)CC2)c2oc3ccccc3c2n1`, the inhibition was 5.87% (inactive).

In the case of `CCc1nc(Nc2ccc3c(c2)OCCO3)c2oc3ccccc3c2n1`, the inhibition was 1.04% (inactive).

In the case of `CC1Cc2ccccc2N1C(=O)c1cnc2ccccn2c1=O` (stereo not drawn), the inhibition is -5.12% (inactive).
